# Several values for one entry are separate records, joined by “and”; a condition that tells them apart may be missing. Identical values can stand only once. Inconclusive results are not listed. More than one record can exist for a structure, and the calls need not agree. Activity calls are given as the source filed them. Unless noted, calls come from the whole dose curve; as a rule, active = well fitted curve in the direction sought with a large enough effect; inconclusive = small, poorly fitted or top-dose-only effect, or another doubt; inactive = no such curve, though single readings can be large; an effect the other way counts as inactive or inconclusive.
# Experiments:
# [1] = target: Cytochrome P450 2C9 (Homo sapiens) (UniProt P11712); test: Cytochrome P450 family 2 subfamily C member 9 (CYP2C9) small molecule antagonists: luciferase biochemical (cell-free) qHTS assay (AID 1645842; active = well fitted curve in the direction sought with a large enough effect in the repeat runs; an effect the other way counts as inactive or inconclusive; note: nearly all actives have a fitted effect of over 55% in size; note: potency is the fitted concentration of half-maximal effect); conditions: P450-Glo CYP2C9 enzyme assay, luciferin luminescence; series mostly up to 57.4 µM
# Sequence of Cytochrome P450 2C9 (Homo sapiens) (P11712 whole entry, looked up): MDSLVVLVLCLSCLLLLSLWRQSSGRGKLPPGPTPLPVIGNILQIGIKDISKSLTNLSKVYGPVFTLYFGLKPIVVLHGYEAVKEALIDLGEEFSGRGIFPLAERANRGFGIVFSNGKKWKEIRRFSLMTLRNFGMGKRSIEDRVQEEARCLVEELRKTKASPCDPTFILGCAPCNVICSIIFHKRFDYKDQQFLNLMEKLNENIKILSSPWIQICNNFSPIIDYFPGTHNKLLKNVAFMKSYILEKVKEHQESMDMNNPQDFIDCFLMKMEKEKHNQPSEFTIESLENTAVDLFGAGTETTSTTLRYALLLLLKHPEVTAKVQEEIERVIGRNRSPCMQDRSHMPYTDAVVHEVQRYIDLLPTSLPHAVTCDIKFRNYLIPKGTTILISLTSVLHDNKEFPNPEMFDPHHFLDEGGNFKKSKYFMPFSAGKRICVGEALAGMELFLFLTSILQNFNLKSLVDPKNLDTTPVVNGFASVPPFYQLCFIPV
# Procedure, shortened: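 P450-Glo CYP2C9 system: proluciferin substrate with enzyme in mix containing 0.4% BSA, 10 min at room temperature, then NADPH regeneration solution added and incubated 1 h at 37C. Detection reagent stopped reaction; luminescence read after 20 min as RLU.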
# [2] = Primary qHTS for inhibitors of nuclear receptor binding SET domain protein 2 (NSD2) in an isogenic RCH-ACV NSD2 p.E1099K mutant (9B) (AID 1645876); conditions: RCH-ACV NSD2 E1099K (9B) viability, CellTiter-Glo, 72 h; series mostly up to 44.9 µM; note: nearly all actives have a fitted effect of over 70% in size; note: potency is the fitted concentration of half-maximal effect
# [3] = Primary qHTS for inhibitors of nuclear receptor binding SET domain protein 2 (NSD2) in an RCH-ACV wild type WT cells (2C) (AID 1645877); conditions: RCH-ACV (leukaemia line) NSD2 WT (2C) viability, CellTiter-Glo, 72 h; series mostly up to 44.9 µM; note: nearly all actives have a fitted effect of over 70% in size; note: potency is the fitted concentration of half-maximal effect
# [4] = target: Cytochrome P450 3A4 (Homo sapiens) (UniProt P08684); test: Cytochrome P450 family 3 subfamily A member 4 (CYP3A4) small molecule antagonists: luciferase qHTS assay (AID 1645841; active = well fitted curve in the direction sought with a large enough effect in the repeat runs; an effect the other way counts as inactive or inconclusive; note: nearly all actives have a fitted effect of over 45% in size); conditions: P450-Glo CYP3A4 enzyme assay, luciferin luminescence; series mostly up to 57.4 µM
# Sequence of Cytochrome P450 3A4 (Homo sapiens) (P08684 whole entry, looked up): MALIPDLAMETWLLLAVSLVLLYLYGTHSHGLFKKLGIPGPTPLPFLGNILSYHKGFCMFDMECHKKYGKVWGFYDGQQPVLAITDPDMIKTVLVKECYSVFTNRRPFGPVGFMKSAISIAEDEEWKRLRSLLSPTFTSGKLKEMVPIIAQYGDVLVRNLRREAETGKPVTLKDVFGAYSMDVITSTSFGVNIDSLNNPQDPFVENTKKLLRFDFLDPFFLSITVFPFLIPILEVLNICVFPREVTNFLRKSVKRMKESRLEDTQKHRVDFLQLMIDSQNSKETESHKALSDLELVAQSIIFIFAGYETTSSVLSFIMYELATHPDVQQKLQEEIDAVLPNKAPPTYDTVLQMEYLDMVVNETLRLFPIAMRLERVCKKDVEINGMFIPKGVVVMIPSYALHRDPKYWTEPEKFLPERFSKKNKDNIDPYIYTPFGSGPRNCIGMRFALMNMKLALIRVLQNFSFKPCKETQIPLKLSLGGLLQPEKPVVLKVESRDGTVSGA
# Procedure, shortened: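 Luminescent CYP3A4 activity readout: compounds plus enzyme-substrate mix 10 min at room temperature, reaction started with NADPH regenerating system for 1 h, stopped with detection reagent, read after 20 min. Ketoconazole served as control.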
# [5] = target: N-terminal Xaa-Pro-Lys N-methyltransferase 1 (Homo sapiens) (UniProt Q9BV86); test: Confirmatory qHTS for Inhibitors of N-terminal methyltransferase 1 (NTMT1): MTaseGlo Assay (AID 1645874); conditions: NTMT1 enzyme, MTase-Glo SAH luminescence; series mostly up to 100 µM; note: nearly all actives have a fitted effect of over 65% in size; note: potency is the fitted concentration of half-maximal effect
# Sequence of N-terminal Xaa-Pro-Lys N-methyltransferase 1 (Homo sapiens) (Q9BV86 whole entry, looked up): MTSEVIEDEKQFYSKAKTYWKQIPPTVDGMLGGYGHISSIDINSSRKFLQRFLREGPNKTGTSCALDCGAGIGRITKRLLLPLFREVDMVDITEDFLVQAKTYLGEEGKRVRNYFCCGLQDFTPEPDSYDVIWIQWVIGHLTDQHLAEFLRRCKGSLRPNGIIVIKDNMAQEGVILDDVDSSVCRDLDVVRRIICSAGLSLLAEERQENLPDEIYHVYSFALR
# Procedure, shortened: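 MTase-Glo luminescence measured SAH formed by 125 nM NTMT1 from 100 uM SAM and 1 uM SPKRIA peptide over 30 min at room temperature, following 15 min compound preincubation. Percent inhibition against no-enzyme and DMSO controls gave 4-parameter Hill fits.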
# [6] = target: Papain (Carica papaya) (UniProt P00784); test: Primary qHTS assay for inhibitors of the protease papain (AID 1645873); conditions: papain Z-FR-AMC cleavage, AMC fluorescence; series mostly up to 49.8 µM;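 note: papain turnover of Z-FR-AMC read as the AMC fluorescence gain over 10 min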
# Sequence of Papain (Carica papaya) (P00784 whole entry, looked up): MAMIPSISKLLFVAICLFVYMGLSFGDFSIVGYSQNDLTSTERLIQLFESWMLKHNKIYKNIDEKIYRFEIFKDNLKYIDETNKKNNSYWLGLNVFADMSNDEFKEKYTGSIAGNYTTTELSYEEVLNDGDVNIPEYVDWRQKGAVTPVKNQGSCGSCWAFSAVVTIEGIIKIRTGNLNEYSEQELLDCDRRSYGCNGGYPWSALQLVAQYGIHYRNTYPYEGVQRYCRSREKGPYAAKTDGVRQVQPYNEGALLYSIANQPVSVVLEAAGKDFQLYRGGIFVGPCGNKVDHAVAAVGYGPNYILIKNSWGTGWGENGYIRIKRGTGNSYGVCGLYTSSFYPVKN
compound,measurement,setting,value
O=C(CCCN1CCN(c2ccc(F)cc2)CC1)NC1c2ccccc2CSc2ccccc21 (stereo unspecified),Potency,[1],8.71 µM (active)
O=C(Nc1cccc2c(=O)cc(-c3nn[nH]n3)oc12)c1ccc(OCCCCc2ccccc2)cc1,Potency,[1],7.76 µM (active)
same,Potency,[2],inactive
same,Potency,[3],inactive
CNc1nc(Nc2ccc(C(=O)N3CCOCC3)cc2OC)ncc1Cl,Potency,[1],inactive
CC[C@H](C)C(=O)O[C@H]1C[C@H](O)C=C2C=C[C@H](C)[C@H](CC[C@@H](O)C[C@@H](O)CC(=O)O)[C@H]21,outcome,[4],inactive
same,Potency,[1],inactive
same,Potency,[2],inactive
same,Potency,[3],inactive
Cc1ccc2c(c1)c1c(n2CCc2ccc(C)nc2)CCN(C)C1,Potency,[1],10.7 µM (active)
same,Potency,[2],14.5 µM (active)
Cc1cc(C(C)Nc2ccccc2)c2nc(N3CCOCC3)cc(=O)n2c1 (stereo unspecified),Potency,[1],1.07 µM (active)
same,Potency,[2],2.3 µM (active) and 2.63 µM (active)
same,Potency,[3],2.3 µM (active) and 2.63 µM (active)
CCNC(=O)Nc1ccc(Oc2ncnc(N)c2C=NOC)cc1Cl,Potency,[1],inactive
CC(C)(OCc1nn(Cc2ccccc2)c2ccccc12)C(=O)O,outcome,[4],inactive
same,Potency,[1],inactive
same,Potency,[2],inactive
same,Potency,[3],inactive
CC1=C(C(=O)Nc2cc3cn[nH]c3cc2F)C(c2ccc(C(F)(F)F)cc2)CC(=O)N1 (stereo unspecified),Potency,[1],19 µM (active)
Cc1nc(C(=O)NCC(=O)O)c(O)c2ccc(Oc3ccccc3)cc12,Potency,[1],inactive
same,Potency,[2],inactive
C[C@H]1COC2=C1C(=O)C(=O)c1c2ccc2c1CCCC2(C)C,Potency,[1],19 µM (active)
Cc1nc2c([nH]1)CCN(C(=O)c1ccc(NC(=O)c3ccccc3-c3ccccc3)cc1)c1ccccc1-2,Potency,[1],inactive
CCNC(=O)c1noc(-c2cc(C(C)C)c(O)cc2O)c1-c1ccc(CN2CCOCC2)cc1,Potency,[1],2.39 µM (active)
same,Potency,[5],inactive
same,Potency,[2],18.3 nM (active) and 11.8 nM (active)
same,Potency,[3],18.3 nM (active) and 13.2 nM (active)
O=C(c1ccc(F)c(F)c1Nc1ccc(I)cc1F)N1CC(O)([C@H]2CCCCN2)C1,Potency,[1],inactive
CCOC(=O)N1c2ccc(C(F)(F)F)cc2[C@@H](N(Cc2cc(C(F)(F)F)cc(C(F)(F)F)c2)C(=O)OC)C[C@H]1CC,Potency,[1],inactive
same,Potency,[2],inactive
same,Potency,[3],inactive
O=C(Nc1cccc(C(F)(F)F)c1)Nc1cc(S(=O)(=O)NC2CC2)ccc1-c1ccsc1,Potency,[1],3.38 µM (active)
same,Potency,[2],23.5 µM (active)
same,Potency,[3],23 µM (active)
C[C@@H]1CCO[C@H]2Cn3cc(C(=O)NCc4ccc(F)cc4F)c(=O)c(O)c3C(=O)N12,Potency,[1],inactive
same,Potency,[2],20.5 µM (active)
Fc1ccc(CNc2ncnc3ccc(F)cc23)cc1,Potency,[1],8.49 µM (active)
C[C@@H](N)c1ccc(C(=O)Nc2ccnc3[nH]ccc23)cc1,Potency,[1],inactive
same,Potency,[2],9.34 µM (active)
same,Potency,[3],4.17 µM (active)
OC[C@H]1O[C@@H](OCCc2ccc(O)cc2)[C@H](O)[C@@H](O)[C@H]1O,Potency,[1],inactive
CC(C)CN(C[C@@H](O)[C@H](Cc1ccccc1)NC(=O)O[C@H]1CO[C@H]2OCC[C@H]21)S(=O)(=O)c1ccc(N)cc1,Potency,[1],7.56 µM (active)
CCN1CCC(n2cc(CNc3cc(Cl)c4ncc(C#N)c(Nc5ccc(F)c(Cl)c5)c4c3)nn2)CC1,Potency,[1],7.56 µM (active)
same,Potency,[5],10 µM (active)
same,Potency,[2],23.5 µM (active)
same,Potency,[3],18.6 µM (active)
Clc1ccc(COC(Cn2ccnc2)c2ccc(Cl)cc2Cl)c(Cl)c1 (stereo unspecified),Potency,[1],0.19 µM (active)
C[C@H](c1ccc(F)cc1CCCC(=O)O)N(c1cc(F)ccc1F)S(=O)(=O)c1ccc(Cl)cc1,Potency,[1],8.49 µM (active)
O=C(CO)N1CCC(c2[nH]nc(-c3ccc(Cl)cc3)c2-c2ccncn2)CC1,Potency,[1],6.74 µM (active)
same,Potency,[2],inactive
CCCCn1c(=O)n(Cc2ccccc2F)c(=O)c2[nH]c(Cc3ccc(NC(C)=O)cc3)nc21,Potency,[1],6.01 µM (active)
same,Potency,[2],inactive
Cc1cc(-c2ncc(CC(=O)Nc3ccc(-c4cnccn4)cn3)cc2C)ccn1,Potency,[1],inactive
same,Potency,[5],inactive
c1ccc(-c2oc3ncnc(NC[C@@H]4CCCO4)c3c2-c2ccccc2)cc1,Potency,[1],7.56 µM (active)
same,Potency,[5],8.91 µM (active)
same,Potency,[2],inactive
same,Potency,[3],inactive and 18.3 µM (active)
c1ccc(CNc2nc(N3CCOc4ccccc43)nc3c2CCCC3)cc1,Potency,[1],1.9 µM (active)
O=c1[nH]nc(OCCCc2ccc(Cl)cc2)c(NCc2cccnc2)c1Br,Potency,[1],1.51 µM (active)
same,Potency,[2],8.17 µM (active)
same,Potency,[3],9.16 µM (active)
COc1ccc(C=CC(=O)Nc2ccccc2C(=O)O)cc1OC,Potency,[1],16.9 µM (active)
CN(C)c1ccc(-c2nc3ncc(Cl)c(N4CCN(CC(=O)Nc5nccs5)CC4)c3[nH]2)cc1,Potency,[1],0.536 µM (active)
Cc1cc(OCCCS(C)(=O)=O)cc(C)c1-c1cccc(COc2ccc3c(c2)OC[C@H]3CC(=O)O)c1,Potency,[1],21.3 µM (active)
Cc1ccc(NC(=O)c2cccc(N(C)C)c2)cc1NC(=O)c1ccc(O)cc1,Potency,[1],7.56 µM (active)
CN1[C@H]2CC[C@H]1CC(OC(=O)c1c[nH]c3ccccc13)C2 (stereo partly specified),Potency,[1],inactive
CCCCOCCOc1nc(-c2ccc(C(=O)O)c(F)c2)sc1C,Potency,[2],inactive
same,Potency,[3],inactive
O=C(O)c1nc(=O)[nH]c(=O)[nH]1,Potency,[2],inactive
Cc1cnc(-c2cc(N3CCN(C(=O)CCS(C)(=O)=O)CC3)ncc2Cl)c(C)c1,Potency,[1],21.3 µM (active)
same,Potency,[2],inactive
same,Potency,[3],inactive
COC1CCC(C(=O)c2ccc3nc4c(cc3c2)CCCO4)CC1 (stereo unspecified),Potency,[2],inactive
CC(=O)Nc1cccc(-n2c(=O)n(C3CC3)c(=O)c3c(Nc4ccc(I)cc4F)n(C)c(=O)c(C)c32)c1,Potency,[2],inactive
COc1ccc(-c2cc3nccn3c(Nc3ncccc3C(N)=O)n2)cc1OC,Potency,[1],5.35 µM (active)
same,Potency,[2],0.649 µM (active)
same,Potency,[3],0.728 µM (active)
Cc1ccccc1-n1c(Cn2nc(-c3cccc(O)c3)c3c(N)ncnc32)nc2cccc(C)c2c1=O,Potency,[1],2.13 µM (active)
same,Potency,[2],0.186 µM (active)
same,Potency,[3],0.728 µM (active)
COc1cc2c(cc1OC)CC(=O)N(CCCN(C)C[C@H]1Cc3cc(OC)c(OC)cc31)CC2,Potency,[2],inactive
same,Potency,[3],inactive
Nc1nc(Cl)nc2c1ncn2[C@@H]1O[C@H](CO)[C@@H](O)[C@H]1F,Potency,[2],0.0231 µM (active)
same,Potency,[3],0.0206 µM (active)
CN(C)CCN(Cc1ccc(Cl)cc1)c1ccccn1,Potency,[2],inactive
CNC(=O)[C@H](Cc1ccccc1)NC(=O)[C@H](CC(C)C)[C@H](CSc1cccs1)C(=O)NO,Potency,[1],inactive
same,Potency,[2],inactive
same,Potency,[3],inactive
CC1(C)CC(=O)c2c(C(F)(F)F)nn(-c3ccc(C(N)=O)c(NC4CCC(O)CC4)c3)c2C1 (stereo unspecified),Potency,[1],6.01 µM (active)
same,Potency,[2],57.8 nM (active) and 83.3 nM (active)
same,Potency,[3],57.8 nM (active) and 83.3 nM (active)
CC[C@H](CC#N)OC(=O)N[C@@H](C)c1cccc(NC(=O)Nc2ccc(-c3cnco3)c(OC)c2)c1,Potency,[1],0.0756 µM (active)
same,Potency,[2],129 nM (active) and 166 nM (active)
same,Potency,[3],0.23 µM (active)
CN(C)CCOc1cc(-c2cn[nH]c2)ccc1NC(=O)C1COc2ccccc2O1 (stereo unspecified),Potency,[1],0.674 µM (active)
same,Potency,[3],4.59 µM (active)
COc1ccnc(CS(=O)c2nc3ccc(OC(F)F)cc3[nH]2)c1OC (stereo unspecified),Potency,[1],27.5 µM (active) and 21.3 µM (active)
same,Potency,[2],15 µM (active) and 18.6 µM (active)
same,Potency,[3],15 µM (active) and 18.6 µM (active)
CCc1cc(-c2n[nH]c(C)c2-c2ccc3c(c2)OCCO3)c(O)cc1O,Potency,[1],0.756 µM (active)
same,Potency,[2],8.33 µM (active)
same,Potency,[3],7.42 µM (active)
Cc1ccc(C2=Nc3ccc(Cl)cc3OC2)cc1,Potency,[2],inactive
Cc1ccc(C(=O)N(CCCN)[C@@H](c2nc3cc(Cl)ccc3c(=O)n2Cc2ccccc2)C(C)C)cc1,Potency,[2],0.0132 µM (active)
same,Potency,[3],0.0132 µM (active)
C=CCc1cccc(C=NNC(=O)CN2CCN(Cc3ccccc3)CC2)c1O,outcome,[6],inactive
O=S(=O)(O)c1ccc2cc(N=Nc3cc(S(=O)(=O)O)c4cccnc4c3O)ccc2c1,Potency,[1],inactive
same,Potency,[2],inactive
same,Potency,[3],inactive
CC(C)(CO)[C@@H](O)C(=O)NCCC(=O)O,Potency,[2],inactive
CCCCC[C@H](O)C=C[C@H]1[C@H](O)CC(=O)[C@H]1CC=CCCCC(=O)O,Potency,[1],inactive
same,Potency,[2],0.417 µM (active)
same,Potency,[3],23.7 µM (active)
CC(C)C[C@H](NC(=O)c1cc2ccccc2s1)C(=O)N1CCN(C(=O)[C@H](CO)NS(=O)(=O)c2ccc(Cl)cc2Cl)CC1,Potency,[2],23.5 µM (active)
same,Potency,[3],20.9 µM (active)
CC(C)(O)CC(=O)NCCn1ccc2ncnc(Nc3ccc(Oc4cccc(C(F)(F)F)c4)c(Cl)c3)c21,Potency,[1],5.35 µM (active)
same,Potency,[2],20.5 µM (active) and 11.8 µM (active)
same,Potency,[3],20.5 µM (active) and 13.2 µM (active)
O[C@@H](COc1cccc2ncccc12)CN1CCN(C2c3ccccc3[C@@H]3[C@H](c4ccccc42)C3(F)F)CC1 (stereo partly specified),Potency,[1],10.7 µM (active)
same,Potency,[2],15 µM (active)
same,Potency,[3],10.6 µM (active)
COc1nccc(-c2c(-c3ccc(F)cc3)ncn2C2CCC(O)CC2)n1 (stereo unspecified),Potency,[1],inactive
same,Potency,[3],20.9 µM (active)
Nc1[nH]nc2nnc(-c3c(-c4ccccc4)nn4ccccc34)cc12,Potency,[5],11.2 µM (active)
C[C@@]1(C(=O)Nc2ccc(F)nc2)CCCN1c1nc(Nc2cc(C3CC3)[nH]n2)c2cccn2n1,Potency,[2],2.95 µM (active)
same,Potency,[3],2.63 µM (active)
COc1ccc(-c2oc3c(CC=C(C)C)c(O)cc(O)c3c(=O)c2O)cc1,Potency,[2],inactive
same,Potency,[3],inactive
Cc1cc(NC(=O)Nc2ccc(N(C)C)cc2)c2cc(F)cc(F)c2n1,Potency,[2],inactive
Cc1csc(-c2nnc(Nc3ccc(Oc4ncccc4-c4ccnc(N)n4)cc3)c3ccccc23)c1,Potency,[1],12 µM (active)
same,Potency,[3],inactive and 3 nM (active)
CSc1cccc(Nc2ncc3cc(-c4c(Cl)cccc4Cl)c(=O)n(C)c3n2)c1,Potency,[1],4.25 µM (active)
same,Potency,[2],2.06 µM (active)
same,Potency,[3],2.06 µM (active)
